Screening data: PubChem, several laboratories
The list is not random: actives were taken first. Their share in the collection is about 1.9%.
PERK inhibitor – block of dimerizer-induced PERK translation repression, primary screen, PERK inhibitor project, CHO PERK-DD cells, SEAP luminescence, HTS. Eukaryotic translation initiation factor 2-alpha kinase 3 (Homo sapiens), Q9NZJ5. CHO PERK-DD fusion, SEAP luminescence translation reporter. inhibition, % at 5.6 µM. 220,000 compounds, 0.17% hits;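 active = inhibition above the mean inhibition of all tested compounds plus 3 SD, set separately per screening campaign, cut at about 2.9% in these data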;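 also: PERK kinase domain activated by AP20187 dimerizer at 100 nM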
eIF4H inh – human eIF4H binding inhibitors, primary screen, translation initiation inhibitor project, biochemical, uHTS, fluorescence polarization. Eukaryotic translation initiation factor 4H (Homo sapiens), Q15056. eIF4H fluorescence polarization binding assay. inhibition, % at 35 µM. 290,000 compounds, 0.94% hits. AID 2012, 2009;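 also: calls also rest on retests at 20 µM and on dose response follow-up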
PABP FP inh – PABP poly(A) RNA binding inhibitors, primary screen, biochemical, fluorescence polarization, uHTS; Polyadenylate-binding protein 1 (Homo sapiens), P11940; 290,000 compounds, 1% hits; inhibition, % at 35 µM; AID 2014, 2009;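 also: calls also rest on retests at 20 µM and on dose response follow-up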
GRK2 inh – compounds blocking aptamer binding on GRK2 – biochemical, human GRK2, bead flow cytometry, HTS, primary screen; Beta-adrenergic receptor kinase 1 (Homo sapiens), P25098; FAM-aptamer displacement from GRK2; inhibition of aptamer binding, % at 10 µM; 330,000 compounds, 0.59% hits;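 active = inhibition of aptamer binding above 40%, roughly 3 SD of noise, on plates passing a quality check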;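 also: median bead fluorescence of bound FAM aptamer so fluorescent compounds give negative values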
PABP1 MLLE inh – inhibitors of PABP1 MLLE–PAM2 peptide binding, primary screen, biochemical, fluorescence polarization, FITC-PAM2, GST-MLLE; Polyadenylate-binding protein 1 (Homo sapiens), P11940; inhibition, % at 20 µM; 360,000 compounds, 0.36% hits; in the data active = inhibition above about 35%, passing the limit was not always enough
Of the large screens only hits and unclear results are named; the others gave an inactive call; ! = a repeat was not active. Unless noted, no rule for the calls is given here.

CCOc1ccc(C(C)(C)C)cc1S(=O)(=O)Nc1ccncc1	none (no result: PERK inhibitor)
CCN(CC)S(=O)(=O)c1ccc(Cl)c(NC(=O)COc2ccc3c(C)cc(=O)oc3c2)c1	GRK2 inh 100
CCn1nnc(NC(=O)COc2ccc([N+](=O)[O-])cc2)n1	PERK inhibitor 3.0
Cn1c(=O)oc2cc(S(=O)(=O)NCc3cccnc3)ccc21	PABP FP inh 24
CC(C)(C)c1ccc(C(=O)N2CCC2(C)C(=O)NCc2ccc3c(c2)OCO3)cc1 (stereo not drawn)	none (no result: PERK inhibitor, eIF4H inh, PABP FP inh, GRK2 inh)
O=C(O)CCc1ccc(-c2cccs2)n1CCC(=O)O	eIF4H inh 49, PABP FP inh 72
Nc1ccn(CC(=O)NCCc2ccccn2)c(=O)n1	none (no result: PERK inhibitor, eIF4H inh, PABP FP inh)
CSc1nc(N(CCO)CCO)c2sc3nc(-c4ccco4)c4c(c3c2n1)CCC4	eIF4H inh 89, PABP FP inh 91 (no result: GRK2 inh)
O=C1NC(=O)C(CC(=O)N(Cc2cccs2)C2(C(=O)NC3CCCCC3)CCCCC2)N1 (stereo not drawn)	eIF4H inh active, PABP FP inh 52
CCSc1nnc(NC(=O)CSc2sc3c(O)cc(=O)[nH]c3c2C#N)s1	eIF4H inh 91, PABP FP inh 64 (no result: PERK inhibitor)
CCC(=O)Nc1cccc(C2=NOC3(C2)C[C@@H](C(N)=O)N(C(=O)COc2ccc(Cl)cc2)C3)c1 (stereo partly drawn)	none (no result: PERK inhibitor)
Cn1c(=O)oc2cc(S(=O)(=O)Nc3cccc4c3CCCC4)ccc21	eIF4H inh 62, PABP FP inh 56
O=C(Nc1cc2c(oc1=O)CCCC2=O)c1ccc(Cl)cc1	eIF4H inh 74, PABP FP inh 50
O=Cc1coc2ccc3ccccc3c2c1=O	PABP1 MLLE inh 40 (no result: PERK inhibitor)
COc1cc(/C=C/C(=O)Nc2nnc(CC(C)C)s2)cc(OC)c1OC	none
COC(=O)CSc1nc(SC)nc2c1sc1nc(-c3ccco3)c3c(c12)CC(C)(C)OC3	none (no result: PERK inhibitor, eIF4H inh, PABP FP inh, GRK2 inh)
Cc1ccc(C(=O)NCCn2c(N)c(C#N)c3nc4ccccc4nc32)cc1	eIF4H inh 56, PABP FP inh active
CNc1ncnc2c1ncn2[C@H]1CN(Cc2ccncc2)C[C@@H](CO)O1	none (no result: PERK inhibitor, eIF4H inh, PABP FP inh, GRK2 inh)
O=C(N/N=C/c1ccc([N+](=O)[O-])o1)c1ccc2c(c1)OCO2	eIF4H inh 79.0, PABP FP inh 38.7 (no result: PERK inhibitor)
CC(C)(O)CCCC(C)(O)c1ccc(C(=O)O)cc1O (stereo not drawn)	eIF4H inh 84.5 (no result: PERK inhibitor)
C=CCNC(=O)c1ccccc1NS(=O)(=O)c1ccc(OC)c(C(=O)N2CCOCC2)c1	none (no result: PERK inhibitor)
Cc1nnc(NC(=O)c2ccc(Br)cc2)s1	none
CCn1c(SCC(=O)NC(=O)NCc2ccco2)nc2sc(C)c(C)c2c1=O	eIF4H inh 82, PABP FP inh 50
CC(C)C[C@@H](CN1CCCC1CN1C(=S)NC[C@@H]1Cc1ccc(O)cc1)N1C[C@H](Cc2ccc(O)cc2)N(CCc2ccccc2)C1=S (stereo partly drawn)	none (no result: PERK inhibitor, eIF4H inh, PABP FP inh, GRK2 inh)
CCOc1ccc(NC(=O)c2ccc(N3CC4CC(C3)c3cccc(=O)n3C4)c(NC(=O)c3cccnc3)c2)cc1 (stereo not drawn)	none (no result: PERK inhibitor)
COC(=O)c1ccccc1S(=O)(=O)N1CCC(C(=O)NCc2ccccn2)CC1	none (no result: PERK inhibitor, eIF4H inh, PABP FP inh, GRK2 inh)
CNc1c([N+](=O)[O-])cnn1-c1cccc(Cl)n1	none
Cc1ccc(C(=O)c2coc3c2C(=O)C(=O)c2ccccc2-3)cc1	none
Cc1cc(=O)oc2cc(OCC(=O)Nc3cccc(S(=O)(=O)N(C)C)c3)ccc12	GRK2 inh 56
C=CCOc1ccccc1/C=c1\sc2nc(=O)c(C)nn2c1=O	eIF4H inh 69.1
Cc1ccc(S(=O)(=O)NNC(=O)c2cccnc2)cc1	none
O=[N+]([O-])c1cc(Cl)cc(/C=N/Nc2nc3ccccc3s2)c1O	none
O=C(c1ccc2c(c1)OCO2)C1CCCN(Cc2c(F)ccc(F)c2F)C1 (stereo not drawn)	none (no result: PERK inhibitor)
COc1ccccc1/C=C/C=c1\sc2nc(=O)c(Cc3ccccc3)nn2c1=O	eIF4H inh 65.3, PABP FP inh 41.1
O=C(N/N=C/c1cc2c(cc1[N+](=O)[O-])OCO2)c1cccnc1	eIF4H inh 84.9, PABP FP inh 29.5
CCCCOC(=O)C(C)Nc1n[nH]c(=O)[nH]c1=O (stereo not drawn)	PERK inhibitor 2.9
CCCn1c(SCC(=O)NC2CCCC2)nnc1-c1cccnc1	none (no result: PERK inhibitor)
Cc1cccc(C)c1NC(=O)CN(c1ccccn1)S(=O)(=O)c1ccccc1	none
CCCOc1ccc(Cc2nn3c(=O)/c(=C/c4ccco4)sc3nc2=O)cc1	eIF4H inh 84.5, PABP FP inh 22.6
CC1(C)Cc2cccc(OCC(=O)Nc3cc(S(C)(=O)=O)ccc3Cl)c2O1	none (no result: PERK inhibitor, eIF4H inh, PABP FP inh)
COc1ccc(/C=c2\sc3nc(-c4ccccc4OC)nn3c2=O)c(OC)c1	PABP1 MLLE inh 51.4
C[C@@H](NC(=O)/C(C#N)=C/c1ccc(O)c(O)c1)c1ccccc1	none (no result: PERK inhibitor, eIF4H inh, PABP FP inh)
Cn1c(=O)oc2cc(S(=O)(=O)NCc3ccc(F)cc3)ccc21	none (no result: PERK inhibitor)
[O-]/[N+](=C\C=C\c1ccccc1)c1ccccc1	eIF4H inh 1.1, PABP FP inh 52
CSc1nsc(SCC(=O)NCc2ccccc2)n1	PABP1 MLLE inh 40 (no result: PERK inhibitor)
CN(c1ccccc1C(=O)NCc1ccco1)S(C)(=O)=O	eIF4H inh 55, PABP FP inh 32
O=C(NNC(=S)Nc1ccccc1)c1cc(Br)ccc1Cl	GRK2 inh 46 (no result: PERK inhibitor)
COc1ccccc1N1CCN(C2=Nc3cccc4cccc2c34)CC1	none
O=C1[C@@H]2C(c3cccnc3)=NO[C@@H]2C(=O)N1c1ccc(Br)cc1	none
COc1cc2c3nc4n(c(=O)c3n(CC(=O)NCC3CCCO3)c2cc1OC)CCS4 (stereo not drawn)	none (no result: PERK inhibitor)
O=C1N(CCCl)c2ccc(Br)cc2C12OCCO2	none (no result: PERK inhibitor)
CCOc1ccc(N(CCCCO)C(=S)NC(=O)c2ccc(C)c(Br)c2)cc1	none
Cc1cc(O)c(C=Nc2ccc(Cl)cn2)c(=O)o1	eIF4H inh 59, PABP FP inh 57
O=C1C=CC(=O)c2c(O)c(N3CCN(CCOCCO)CC3)c(Br)c(O)c21	PABP1 MLLE inh 94 (no result: PERK inhibitor, eIF4H inh, PABP FP inh, GRK2 inh)
CSc1ccc(NC(=O)NCCCN2CCN(c3ccccc3F)CC2)cc1	none
O=C(Nc1ccccc1Cl)C(Cl)C(=O)c1ccccc1 (stereo not drawn)	eIF4H inh 8.0 (no result: GRK2 inh)
COc1ccc(Cc2c(O)nc(SCC(=O)NC34CC5CC(CC(C5)C3)C4)[nH]c2=O)cc1	PABP1 MLLE inh 40.8!
Cc1noc2ncnc(Sc3ccc(Br)cc3)c12	none
ON/C=N/C(=S)Nc1ncc(C(F)(F)F)cc1Cl	PABP1 MLLE inh 38
